In PubChem BioAssay (NCATS):
Inconclusive results are not listed. Entries that show only a call come without a potency. Values without a mark were called inactive. Calls of active or inactive are those of the source. Calls follow the shape of the dose curve; as a rule, active = well fitted inhibition curve with a large enough effect; inconclusive = small, poorly fitted or top-dose-only effect; inactive = flat fitted curve, though single readings scatter.

Assay: P-glycoprotein substrates identified in KB-8-5-11 adenocarcinoma cell line, qHTS therapeutic library screen (AID 1346987); also: nearly all actives have a fitted effect of over 65% in size
Conditions: KB-8-5-11 (P-gp overexpressing) viability, CellTiter-Glo, 72 h; series mostly up to 44.5 µM
Summary of the method: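 Steps: plate 500 KB-8-5-11 cells/well in DMEM + 10% FCS (colchicine removed); pin compounds in dose-response; incubate 72 h, 37 degree C, 5% CO2; add CellTiter-Glo, 5 min; read luminescence.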

Row | Structure (SMILES) | Potency | activity change, negative = cytotoxicity
1 | CCC(C)/C=C(C)/C=C/C1=CC2=C(Cl)C(=O)C(C)(OC(C)=O)C(=O)C2=CN1C(CC(=O)O)C(=O)O (stereo not drawn) | inactive | –
2 | C=C(C(=O)O)C1CC(OC(=O)CC(C)CC)C2(C)CCCC(=C)C2C1 (stereo not drawn) | inactive | –
3 | N[C@@H](CCNCc1ccc(Cl)cc1)C(=O)N1CCCCC1 | inactive | –
4 | COc1cncc(C#Cc2ccccn2)c1 | inactive | –
5 | COc1ccc(CC(=O)NCc2ccccc2-c2ccccc2C(=O)NCCc2cccnc2)cc1 | inactive | –
6 | COc1cc(O)cc(C)c1C(=O)OC1C(CO)OC(n2ccc(=O)[nH]c2=O)C1OC(C)=O (stereo not drawn) | inactive | –
7 | CC(=O)N[C@H]1[C@H](O[C@H]2CC[C@]3(C)C4CC=C5[C@@H]6CC(C)(C)CC[C@]6(C(=O)O)[C@H](O)C[C@@]5(C)[C@]4(C)CC[C@H]3C2(C)C)O[C@H](CO)[C@@H](O)[C@@H]1O (stereo partly drawn) | inactive | –
8 | COc1cc(O)c2c(c1)C1(OC2=O)C(C)=CC(=O)C1O (stereo not drawn) | inactive | –
9 | COc1cc(C)c(C(=O)OC2C(C)OC(OC3CCC(C)C4C3C=C(C)C3/C(C)=C\CC/C(C)=C/C5(C)C=C(C(=O)O)C(C)CC56OC(=O)/C(=C(\O)C34C)C6=O)C(O)C2O)c(OC)c1 (stereo not drawn) | – | 8.21% [at 9.29 µM]
10 | C=C1CCC2C(C)(C)CC(O)CC2(C)C1CCC(C)CCOC(=O)CCC(=O)O (stereo not drawn) | inactive | –
11 | CC(C)=CCc1c(O)cc2oc3cc(C)cc(O)c3c2c1C | inactive | –
12 | CC(C)N(CCCNC(=O)Nc1ccc(C(C)(C)C)cc1)C[C@H]1O[C@@H](n2ccc3c(N)ncnc32)[C@H](O)[C@@H]1O | inactive | –
13 | CC1(C(=O)O)CCCC2(C)C3CC4C5CC3(CCC12)CC45C (stereo not drawn) | inactive | –
